# Hits are enriched below; roughly 19% of the tested compounds scored in any of these assays.
# uPA generation: qHTS for Inhibitors of Cell Surface uPA Generation; cell surface uPA generation assay, qHTS; Potency, µM (series often up to 38.3 µM), for the others: at the top dose activity change, negative = inhibition, most hits filed as inhibitors; 330,000 compounds, 0.31% hits; AID 540303, 2011; active = well fitted inhibition curve with a large enough effect; inconclusive = small, poorly fitted or top-dose-only effect; inactive = no such curve, though single readings can be large or run the other way; tested in mouse RAW 264.7 cells; note: potency is the fitted concentration of half-maximal effect; nearly all actives have a fitted effect of over 55% in size
# TDP1 cell noCPT: qHTS for Inhibitors of human tyrosyl-DNA phosphodiesterase 1 (TDP1): qHTS in cells in absence of CPT; DT40 Tdp1-/- hTDP1 cells, no CPT, ATP luminescence, 48 h; 420,000 compounds, 15% hits; Potency, µM (series often up to 46.2 µM), inactives show at the top dose activity change, negative = growth inhibition, actives largely listed as inhibitors; AID 686978, 2013; note: potency is the fitted concentration of half-maximal effect; nearly all actives have a fitted effect of over 55% in size
#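 Seeded 400 DT40-hTDP1 cells/well (vehicle DMSO, no 20 nM CPT); pinned compounds; ≥48 hr at 37 °C; CellTiter-Glo luminescence as viability measure.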
# HT1080NT lethal: qHTS for induction of synthetic lethality in tumor cells producing 2HG: qHTS for the HT-1080-NT fibrosarcoma cell line. 360,000 compounds, 1.6% hits. Potency, µM (doses to about 46.1 µM), for inactives: top-dose activity, negative = less viability, usual class: cytotoxic. HT-1080-NT fibrosarcoma viability, CellTiter-Glo ATP luminescence, 48 h;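 note: NT is the 2HG producing partner of a matched IDH1 knockdown line; potency is the fitted concentration of half-maximal effect; 0% = DMSO-treated cells and -100% = media-only wells without cells; nearly all actives have a fitted effect of over 55% in size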
#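 Luminescent CellTiter-Glo readout after 48 hours of compound exposure at 37 degrees C defined viability of HT-1080-NT cells. Activity was normalized to DMSO wells and cell-free media wells; concentration-response curves were fitted and assigned curve classes.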
# TDP1 cell CPT: qHTS for Inhibitors of human tyrosyl-DNA phosphodiesterase 1 (TDP1): qHTS in cells in presence of CPT | chicken DT40 Tdp1-/-;hTDP1 cells + 20 nM CPT, ATP luminescence, 48 h | 420,000 compounds, 12% hits | Potency, µM (top dose mostly 46.2 µM), without a hit: at the top dose activity change, negative = growth inhibition, most hits filed as inhibitors | AID 686979, 2013; note: potency is the fitted concentration of half-maximal effect; nearly all actives have a fitted effect of over 55% in size
#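 Chicken DT40 Tdp1-/- cells stably complemented with human TDP1 were seeded at 400 cells/well in medium containing 20 nM camptothecin, exposed to pin-transferred compounds, and grown at 37 °C for at least 48 hr. Viability was read as ATP luminescence.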
# HT1080 IDH1KD tx: qHTS for induction of synthetic lethality in tumor cells producing 2HG: qHTS for the HT-1080-IDH1KD cell line; AID 686971, 2013; HT-1080 IDH1 knockdown viability, ATP luminescence, 48 h; 360,000 compounds, 2% hits; Potency, µM (top dose mostly 46.1 µM), without a hit: at the top dose activity, negative = toxicity, usual class: cytotoxic;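 note: potency is the fitted concentration of half-maximal effect; 0% = DMSO wells and -100% = cell-free medium wells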
#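 Assay cells: HT-1080 with IDH1 knockdown, 750 per well, RPMI/5% FBS. Exposure: 48 h at 37 °C following 2 h pre-incubation. Read: CellTiter-Glo luminescence; fitted concentration-response, curve class assigned.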
# IL-1B inflam inh: qHTS for Inhibitors of Inflammasome Signaling: IL-1-beta AlphaLISA Primary Screen; THP-1 LPS/ATP IL-1B secretion, AlphaLISA, 16 h; active compounds read low; activity change, % at 57.5 µM; 360,000 compounds, 4.7% hits; AID 743279, 2014; in the data active = activity change below about -50%; inconclusive = mostly about -30% to -49%
#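 THP-1 cells pretreated 1 hr with compounds (up to 57.5 uM final), then stimulated with LPS (250 ng/mL final) plus ATP (1.25 mM final); secreted IL-1B measured by AlphaLISA after 16 hr, decreased signal indicating inhibition.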
# * hit, by the source's call; u = inconclusive; x = no result given. Unless noted, calls come from the whole dose curve; as a rule, active = well fitted curve in the direction sought with a large enough effect; inconclusive = small, poorly fitted or top-dose-only effect, or another doubt; inactive = no such curve, though single readings can be large; an effect the other way counts as inactive or inconclusive. Unless noted, % is set by controls: 0 for no effect and ±100 for the full control effect.
SMILES,uPA generation,TDP1 cell noCPT,HT1080NT lethal,TDP1 cell CPT,HT1080 IDH1KD tx,IL-1B inflam inh
Cc1cc(N2CCCCC2)nc(N2CCCCC2)n1,5%,u,5%,u,2%,6
CN(CC(=O)Nc1ccccc1)CC(=O)Nc1ccc(F)cc1,-1%,-14%,13%,1%,26%,-8
COc1ccc(NC(=O)c2ccco2)cc1NC(=O)c1cccc(C)c1OC,x,12µM*,x,21µM*,x,x
O=C(c1cccc(S(=O)(=O)N2CCOCC2)c1)N(Cc1ccc(F)cc1)Cc1ccco1,u,18µM*,-4%,u,-4%,14
Cc1cccc(C)c1OCC(=O)Nc1c(C(=O)c2ccccc2)oc2ccccc12,x,-25%,x,1%,x,x
O=C(COC(=O)CCc1ccc(S(=O)(=O)N2CCOCC2)cc1)NCc1ccccc1,3%,-8%,10%,-2%,11%,11
CCS(=O)(=O)NCCCCc1ccccc1,1%,-4%,1%,3%,0%,u
CCCC[n+]1c(C)sc2ccc(C)cc21,10%,u,-5%,u,8%,8
NNc1nccc(Nc2ccccc2C(=O)O)n1,8%,-22%,-11%,-10%,-18%,-67*
CC(=O)SCC(=O)N=c1sc2cc(F)ccc2n1C,-4%,21µM*,13%,u,11%,-6
COc1cc(-c2csc(CCn3nc(C)cc3C)n2)cc(OC)c1OC,11%,18µM*,-3%,21µM*,2%,-13
COc1ccc(-c2cn3c(n2)sc2cc(C(=O)NCCCN4CCCCCC4)ccc23)cc1,x,3.3µM*,x,2.9µM*,x,x
COC(=O)[C@@]12CCCCN1[C@H](c1ccc(-c3cccc(Cl)c3)cc1)[C@H]1C(=O)N(C)C(=O)[C@H]12,-1%,23µM*,0%,u,1%,-7
Cc1cc2c(cc1S(=O)(=O)Nc1cccc(Cl)c1C)n(C)c(=O)c(=O)n2C,x,u,x,6%,x,x
O=C1CC(c2ccccc2)CC(O)=C1C=Nc1ccccc1Cl (stereo not drawn),2%,-33%,-6%,u,-6%,7
Cc1cccc2c(N)c3c(nc12)N(C)CC3,u,12µM*,0%,8.2µM*,4%,0
COc1ccc(/C=N/N=C/c2ccc(OC)c(O)c2)cc1O,-2%,-11%,-4%,-5%,-2%,-11
O=C(NCc1cccs1)c1nn(-c2ccccc2F)nc1CO,x,-26%,x,-20%,x,x
CC(=O)Nc1ccc(N=Nc2ccc(O)cc2)cc1,-11%,u,u,15µM*,-1%,u
CN1C(=O)C(O)(C2OC(C)(C)CCC2=O)c2ccccc21 (stereo not drawn),-5%,6.5µM*,5%,8.2µM*,4%,29
O=c1c2ccccc2c2ccccc2c(=O)n1Nc1ccccc1,x,-5%,u,6%,13µM*,1
CC1=C(C(=O)N(C)C)CC(CC(=O)NCCCCc2ccccc2)C(=O)N1Cc1ccc(C(C)(C)C)cc1 (stereo not drawn),x,13µM*,-22%,16µM*,-26%,-22
CCNCCCNCCCCNCCCNCC,x,5.3µM*,x,3.8µM*,x,x
COc1ccc(-c2nc3ccccn3c2Nc2ccccc2C)cc1,x,u,-26%,11µM*,-21%,x

# Assay outcomes: PubChem, National Center for Advancing Translational Sciences (NCATS)
